{"source": "PubChem BioAssay AID1347426", "about": "(Functional Genomics Laboratory (NCATS/FGL), 2020)", "note": "Screen size: about 31,000 sequences; about 1,400 (4.5%) were called active. This is one part of a sample in which actives are shown more often than they occur. Unmarked numbers belong to inactive results.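 Rule for the calls: active = median seed-adjusted z-score above 1 or below -1; inactive = the rest.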"}
{"assay": "Novel Modifiers of Survival Motor Neuron (SMN) Protein: Gene Identification via Genome-wide siRNA Screen;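 note: luminescence tracks full-length SMN protein made from the SMN2 reporter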", "conditions": "HEK293T SMN2-luciferase reporter, siRNA knockdown, 72 h; actives lie on both sides", "procedure,_shortened": "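Steps: spot 1 pmol siRNA, add Lipofectamine RNAiMax in serum-free DMEM, seed HEK293T SMN2–luciferase reporter cells; incubate 72 h at 37 °C; add ONE-Glo; normalize luminescence to control siRNA, log10, MAD. Candidates: |MAD| > 1.0.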"}
{"sequence": "GCAGCAUAAUGAAACGUGATT against ARPM1", "median seed-adjusted z-score": -0.0251}
{"sequence": "CUAAGGAAGUAGUUGAUUATT against HADHB", "median seed-adjusted z-score": -0.188}
{"sequence": "GCAUGACCUCUGUAAGGGATT against ANK1", "median seed-adjusted z-score": -0.282}
{"sequence": "GGACCAGAGAGACUUCAUUTT against ASTL", "median seed-adjusted z-score": 0.722}
{"sequence": "AGCUCACAAGGAUCCCAAUTT against THPO", "median seed-adjusted z-score": -0.0366}
{"sequence": "GUGCGAAGGUUUUUAAUCATT against ZNF816A", "median seed-adjusted z-score": 0.39}
{"sequence": "ACAGAAUAAUGUACAAGAATT against POLR2K", "median seed-adjusted z-score": "-3.72 (active)"}
{"sequence": "CAUAGAAGCGGAUACUUAUTT against GALM", "median seed-adjusted z-score": -0.111}
{"sequence": "CAUCGGUGCCCAGAAGUCATT against SSBP4", "median seed-adjusted z-score": 0.254}
{"sequence": "GCUGCGUCUCCCUUCCAAATT against GP1BB", "median seed-adjusted z-score": -0.711}
{"sequence": "CUAGUUUGUUGCAAAAUAATT against CDKN2C", "median seed-adjusted z-score": -0.0789}
{"sequence": "CAGCUUCGAUAUAAGGAAATT against MYST2", "median seed-adjusted z-score": "-1.46 (active)"}
{"sequence": "GCUCGGACUUCAACAACUATT against PPAP2C", "median seed-adjusted z-score": "-1.12 (active)"}
{"sequence": "GGGCUACAAACUGAACAAATT against LOC81691", "median seed-adjusted z-score": -0.285}
{"sequence": "GGAUGGUCGGAUUCUGAAATT against ITPKC", "median seed-adjusted z-score": 0.218}
{"sequence": "GCUCCAGUCUUUUCGCAAATT against DSG4", "median seed-adjusted z-score": -0.0211}
{"sequence": "CCAUGUGAUUAUGUACUCATT against ELOVL4", "median seed-adjusted z-score": 0.166}
{"sequence": "AGAUAACAGCAUGGAUUUATT against MMD", "median seed-adjusted z-score": 0.193}
{"sequence": "GGCCUAUUUCCAAACCGAUTT against RICS", "median seed-adjusted z-score": 0.665}
{"sequence": "CACUCGUUCCGGUUCCUUUTT against ZNF439", "median seed-adjusted z-score": -0.26}
{"sequence": "CACGGUCUGUUCUCAGAUUTT against MXD4", "median seed-adjusted z-score": 0.688}
{"sequence": "CCACUACCCUGAGAACUUUTT against TOP3B", "median seed-adjusted z-score": "-1.11 (active)"}
{"sequence": "CAACGACUACAGGUCUGUATT against ITGA11", "median seed-adjusted z-score": 0.496}
{"sequence": "GAUAUUGAGCGGUUACAAATT against ATP7B", "median seed-adjusted z-score": 0.0947}
{"sequence": "GGCUUGAGAGCUUACAUCATT against PPP2R5C", "median seed-adjusted z-score": "1.14 (active)"}
{"sequence": "AGACGAUCCGGGUAAAGUUTT against LSM7", "median seed-adjusted z-score": -0.45}
{"sequence": "GGAGUUUGCGUUUGAGGUATT against PLCD1", "median seed-adjusted z-score": -0.0473}
{"sequence": "AGAUCCUGUGGAUUAGAAATT against NEU4", "median seed-adjusted z-score": -0.152}
{"sequence": "CGAUUUGAAGGUCCAUAUATT against DNAJC2", "median seed-adjusted z-score": -0.0357}
{"sequence": "GGAUUCAACUUUACAAGAATT against BTD", "median seed-adjusted z-score": -0.165}
{"sequence": "GACAGGACGUGAACAUGCATT against SLC22A18AS", "median seed-adjusted z-score": 0.0382}
{"sequence": "CCAACAAACUCACCAUACATT against KREMEN1", "median seed-adjusted z-score": 0}
{"sequence": "GGUUCGGCAUGAGUGUGAATT against ZNF187", "median seed-adjusted z-score": 0.419}
{"sequence": "CGACACCGGAUAAACCAAATT against HES1", "median seed-adjusted z-score": -0.262}
{"sequence": "GCAUCGUCACUGUCAUGAATT against ITPR3", "median seed-adjusted z-score": "-1.28 (active)"}
{"sequence": "GGUACCAACAAAUACGAUATT against INPP5J", "median seed-adjusted z-score": 0.223}
{"sequence": "CAGUCGUCAUAAUACUGCATT against SMC4", "median seed-adjusted z-score": 0.646}
{"sequence": "CAUUGUGAGCUAUAACGAUTT against CDH10", "median seed-adjusted z-score": 0}
{"sequence": "CCAUAUGAGUCCUAUGAGATT against SMURF1", "median seed-adjusted z-score": "-1.4 (active)"}
{"sequence": "GAAUGGUCCUAAAACACCATT against NFE2L2", "median seed-adjusted z-score": -0.596}
{"sequence": "GAACAUGUCUUUAACGGAUTT against TJP2", "median seed-adjusted z-score": 0.0668}
{"sequence": "GCAUGUUAAUGGGUUUAAUTT against GNAS", "median seed-adjusted z-score": -0.531}
{"sequence": "CAUGCGGUCUUAGAAAUGATT against HNRPUL1", "median seed-adjusted z-score": -0.047}
{"sequence": "CCCUCAAUCCAGCACAAAATT against LILRA4", "median seed-adjusted z-score": 0.109}
{"sequence": "GACUUGCCCUUACUGCAAATT against RNF175", "median seed-adjusted z-score": 0.127}
{"sequence": "CCAGCAUGGUUACUACGAATT against TRAIP", "median seed-adjusted z-score": -0.018}
{"sequence": "CAAUAGAUCAAGUUAUACATT against KPNA5", "median seed-adjusted z-score": -0.174}
{"sequence": "GACCGGAUAUGGGCUAUAATT against NEK7", "median seed-adjusted z-score": 0}
{"sequence": "GGACUACUAUGCCACUGCUTT against SSTR4", "median seed-adjusted z-score": -0.00217}
{"sequence": "GGAAAUCCAUCUACCGCUATT against SORL1", "median seed-adjusted z-score": 0.357}
{"sequence": "CGUGGUACCAGACAUCUGATT against CCL17", "median seed-adjusted z-score": 0.178}
{"sequence": "GCCUGAGACCAAAAACAGATT against SLC2A9", "median seed-adjusted z-score": 0.216}
{"sequence": "CCUGAUUACUAUAAGAUCATT against BRD4", "median seed-adjusted z-score": "1.13 (active)"}
{"sequence": "GCAGUUCCUAAAUUUCCGATT against SNX9", "median seed-adjusted z-score": 0.684}
{"sequence": "CAUUUGCGGUUCGGACAAATT against CACNB2", "median seed-adjusted z-score": 0}
{"sequence": "GAGAUGCGCAAAUUCACUCTT against IP6K2", "median seed-adjusted z-score": -0.193}
{"sequence": "CAGAGGAGCUACAAAAGUATT against MX1", "median seed-adjusted z-score": "-1.49 (active)"}
{"sequence": "GGAGCACAAUAGAUCUGAATT against SEPX1", "median seed-adjusted z-score": -0.0545}
{"sequence": "GCAGAUCUCAUGUCCUCUATT against FPGS", "median seed-adjusted z-score": -0.853}
{"sequence": "GUCUUGUAGAAAUCUCAGATT against RFC3", "median seed-adjusted z-score": 0.733}
{"sequence": "AGAGUGUGCCGGUUACCCATT against CD8B", "median seed-adjusted z-score": 0.174}
{"sequence": "CAAGGACAACUCAAACUUATT against PRKACA", "median seed-adjusted z-score": -0.137}
{"sequence": "CCGAAGAAGCAAUAUCGAATT against CRKRS", "median seed-adjusted z-score": "-1.16 (active)"}
{"sequence": "CACCGGUGAGAUUCCCUAUTT against ZNF546", "median seed-adjusted z-score": 0.497}
{"sequence": "GAAGGUUUCUGUGCCCUCATT against SLC4A9", "median seed-adjusted z-score": 0}
{"sequence": "CCUUCAUUGAGGACCUGAATT against PTP4A3", "median seed-adjusted z-score": 0.354}
{"sequence": "GGACGUGACUUACAUAGUUTT against PRLR", "median seed-adjusted z-score": 0.394}
{"sequence": "GGUCGAAGUGUACCCAGUATT against USP11", "median seed-adjusted z-score": -0.0327}
{"sequence": "CGAUCGACUCGGUGACUUUTT against COL7A1", "median seed-adjusted z-score": "1.08 (active)"}
{"sequence": "CAACUAUAGUGCUCCCAGUTT against ZFP36L1", "median seed-adjusted z-score": -0.933}
{"sequence": "GGAUGUCUCAUUACACCAUTT against TGFBR3", "median seed-adjusted z-score": 0.285}
{"sequence": "GGGACUUUUGCAAAGGAAATT against CLEC5A", "median seed-adjusted z-score": "-1.07 (active)"}
{"sequence": "GGGAUAUGAUAGAUCCUUATT against CPO", "median seed-adjusted z-score": 0.0875}
{"sequence": "GCUUAUACAUUCCGAUGAATT against PTPRZ1", "median seed-adjusted z-score": "1.73 (active)"}
{"sequence": "AGAAAGUACUGCACAGAGATT against PCDH8", "median seed-adjusted z-score": "-1.03 (active)"}
{"sequence": "GCUGUGAUCUCAUGGAUCATT against KLHL3", "median seed-adjusted z-score": -0.237}
{"sequence": "GCUUCAUUGUGGACCGGCATT against GALNTL4", "median seed-adjusted z-score": 0}
{"sequence": "UGACUUUCCUCUCUACGGUTT against SLC10A3", "median seed-adjusted z-score": -0.25}
{"sequence": "GGCUGUAAACUGCGCAUCATT against APOBEC2", "median seed-adjusted z-score": 0.232}
{"sequence": "AGCAGGCUUUGAUCAUUGATT against FKBP6", "median seed-adjusted z-score": "-1.12 (active)"}
{"sequence": "GCAGUUAACACUCAAGGAATT against MKKS", "median seed-adjusted z-score": "1.03 (active)"}
{"sequence": "GCAAGAGAAUUAAACUGCATT against RAB8A", "median seed-adjusted z-score": -0.0436}
{"sequence": "GCGAGAGUCUGCAUAGGUATT against GRIN2D", "median seed-adjusted z-score": -0.135}
{"sequence": "CCAGUUUAUUGGAAACCGATT against NOP56", "median seed-adjusted z-score": 0.307}
{"sequence": "GAGUCAUAGUUGCAGCUGATT against PSMB5", "median seed-adjusted z-score": "-1.37 (active)"}
{"sequence": "CCAUCACCUUCAAUCCGCUTT against PEMT", "median seed-adjusted z-score": 0.0218}
{"sequence": "CAUCCACACUGCAAUGAUATT against PILRB", "median seed-adjusted z-score": 0.0351}
{"sequence": "GGUGUUGUCUUGAGGUACATT against ADAMTS1", "median seed-adjusted z-score": 0.173}
{"sequence": "GGUUGACUCAGAUACUACATT against CENPE", "median seed-adjusted z-score": 0.298}
{"sequence": "CUUGGACACUGAAAACGCATT against ITGAM", "median seed-adjusted z-score": "-1.56 (active)"}
{"sequence": "AAUCGCUCAUGGUUUUUAATT against LRFN3", "median seed-adjusted z-score": 0.483}
{"sequence": "GAUGCAUUCGAUGACCUGATT against PTGES2", "median seed-adjusted z-score": -0.02}
{"sequence": "GGGCUGAUGUUAUCAACUUTT against CNTNAP2", "median seed-adjusted z-score": -0.196}
{"sequence": "GGACAGAUCUGCAAAGAGATT against CETP", "median seed-adjusted z-score": 0}
{"sequence": "CACCAGCGACGGGAUCUUATT against RHOBTB2", "median seed-adjusted z-score": -0.139}
{"sequence": "GCAGAACUGACAGUCGAUATT against DMTF1", "median seed-adjusted z-score": 0.396}
{"sequence": "GUGGGUAACUGGAACAAAATT against MFGE8", "median seed-adjusted z-score": 0.0367}
{"sequence": "GAUUCAGUGUGGGAGAGUUTT against MCAT", "median seed-adjusted z-score": 0}
{"sequence": "GCUGGUACAUGACAUCCGATT against GGT7", "median seed-adjusted z-score": 0.135}
{"sequence": "GCUGGUUUAUUUAACUCGATT against E2F6", "median seed-adjusted z-score": -0.299}
{"sequence": "GCCUUUGACCUGUCAGUGUTT against ASMT", "median seed-adjusted z-score": -0.322}
{"sequence": "CCACCAUAGGAUAUGGUUATT against KCNJ16", "median seed-adjusted z-score": -0.705}
{"sequence": "CUUCCAUGCCUUUGACCUATT against CDCP2", "median seed-adjusted z-score": 0.0708}
{"sequence": "GCCUGUCCCAGACCAUUGATT against KLC4", "median seed-adjusted z-score": 0}
{"sequence": "GAAUUGGAGUGAUUCGAAUTT against NETO2", "median seed-adjusted z-score": -0.136}
{"sequence": "CAGUGGGAACGACAACUUUTT against HNRPA1P4", "median seed-adjusted z-score": -0.906}
{"sequence": "GGACCUAUGAGCAACGAAATT against ATP1A4", "median seed-adjusted z-score": 0.116}
{"sequence": "AGAGCAACAUCAACAUUAUTT against TKTL1", "median seed-adjusted z-score": -0.495}
